Assay [1] has as its system Wnt5a (protein binding on small-molecule microarray). Description: Wnt5a binders on small-molecule microarray, primary screen, biophysical, 635/667 nm fluorescence (AID 1142).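 Also: fluorescence read at 667 nm with signal to noise per printed feature.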 Conditions: 635 nm fluorescence, higher = more signal.
Assay [2] can be described thus: cell viability in Huh7 cells, primary screen, cytotoxicity control for HCV replication inhibitor project, CellTiter-Glo luminescence, basal, 48 h (AID 1143).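 Also: Huh7 hepatoma cells carrying a hepatitis C replication reporter with no stimulus; test concentration not given here.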 Conditions: Huh7 HCV replicon, higher = more signal, called active from +8 up or from −8 down. On the technique in general: ATP-based viability assays read luminescence as a measure of living cells.
Assay [3] in a line: P. aeruginosa biofilm formation inhibitors, primary screen, PAO1 strain, BacTiter-Glo luminescence, LB-PBS (AID 1144). Conditions: 12 h, higher = more signal.
Assay [4] can be described thus: CREB reporter modulators without forskolin, primary screen, cell-based, PC12, CRE-LacZ reporter, unstimulated (AID 1145). As to conditions: no forskolin, luminescence, 4.5 h, higher = more signal, called active from +8 up or from −8 down.
Assay [5] can be described thus: CREB reporter modulators under forskolin, primary screen, cell-based, PC12, CRE-LacZ reporter, forskolin-stimulated (AID 1146).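 Also: PC12 cells with 6xCRE LacZ reporter stimulated by forskolin 10 µM; beta-galactosidase reporter signal reflecting CREB driven transcription.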 Conditions: luminescence, 4.5 h, higher = more signal, called active from +8 up or from −8 down.
In assay [6] the target is Streptavidin (Streptomyces avidinii) (UniProt P22629). Kind of assay: streptavidin binders on small-molecule microarray, primary screen, artefact control for SMM compound annotation, biophysical, 635/667 nm fluorescence (AID 1147).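 Also: signal reflects streptavidin binding to arrayed compounds as a control protein.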 Conditions: streptavidin binding, higher = more signal.
Assay [7] in a line: small-molecule binders of probe aInhba, primary screen, biochemical, small-molecule microarray, 635/667 nm fluorescence (AID 1148).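 Also: score merges 667nm spot fluorescence with signal-to-noise for antibody binding to printed compounds.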 As to conditions: higher = more signal.
Assay [8] has as its target Torsin-1A (Homo sapiens) (UniProt O14656). Description: torsin A binders from cell lysate, primary screen, small-molecule microarray, wild-type, 635/667 nm (AID 1149). As to conditions: COS7 hTOR1A-WT lysate, 635 nm fluorescence, higher = more signal.
Assay [9] shares this target. Description: small-molecule binders of mutant TOR1A in lysate, primary screen, cell lysate, small-molecule microarray, COS7 lysate, 635/667 nm fluorescence (AID 1150).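 Also: score pools 667 nm emission and signal to noise measuring lysate protein binding.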 As to conditions: COS7 hTOR1A mutant lysate, 635 nm fluorescence, higher = more signal.
Assay [10] concerns Sonic hedgehog protein (Shh). Description: small-molecule binders of Shh protein, primary screen, biochemical, small-molecule microarray, 635/667 nm fluorescence (AID 1151).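 Also: Shh protein binding to compounds spotted on small-molecule microarray slides; score combines spot fluorescence intensity with signal-to-noise across triplicate slides.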 Conditions: small-molecule microarray binding, 635 nm fluorescence; higher = more signal.

In PubChem BioAssay one finds composite z-score and z-score data, which are given here for 15 compounds.

Active and inactive are the calls of the source. Unless noted, no rule for the calls is given here.

Sequence of Streptavidin (Streptomyces avidinii) (P22629 whole entry, looked up): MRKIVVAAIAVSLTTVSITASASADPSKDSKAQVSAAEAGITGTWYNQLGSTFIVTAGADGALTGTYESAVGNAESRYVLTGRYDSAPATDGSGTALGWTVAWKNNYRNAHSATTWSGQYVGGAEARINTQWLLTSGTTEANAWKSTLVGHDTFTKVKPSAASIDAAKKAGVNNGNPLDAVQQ
Sequence of Torsin-1A (Homo sapiens) (O14656 whole entry, looked up): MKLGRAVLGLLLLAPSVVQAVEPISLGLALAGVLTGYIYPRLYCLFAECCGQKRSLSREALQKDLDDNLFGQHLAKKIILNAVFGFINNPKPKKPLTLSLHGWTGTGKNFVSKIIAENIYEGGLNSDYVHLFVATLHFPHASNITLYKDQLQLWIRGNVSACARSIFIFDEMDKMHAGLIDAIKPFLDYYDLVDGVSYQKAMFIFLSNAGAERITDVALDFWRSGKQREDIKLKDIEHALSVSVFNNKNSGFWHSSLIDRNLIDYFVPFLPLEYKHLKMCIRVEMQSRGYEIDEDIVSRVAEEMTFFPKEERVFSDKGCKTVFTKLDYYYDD

Consider `COCC(=C=CC[C@@H](O)c1ccccc1OCCO)C[C@@H](O)c1ccccn1`, for which the composite z-score was 0.088 in assay [1]; -0.0795 in [6]; 0.0737 in assay [7]; 0.162 with Torsin-1A (Homo sapiens) [8]; 0.679 with Torsin-1A (Homo sapiens) [9]; 1.89 in assay [10]. For the same compound, the z-score in [2] was -0.202 (inactive); in assay [3] it was 1.2 (inactive); in assay [4], 1.99 (inactive); in [5], -0.465 (inactive).

For the compound `CC(=O)NCCCC[C@@H]1NC(=O)[C@@H]2C[C@H](C(=O)NCCCC[N+](C)(C)C)[C@H](c3cccc(OCCO)c3)N2C1=O`, the composite z-score is 0.198 in assay [1]; -0.407 in assay [6]; -0.0471 in assay [7]; 2.44 in the assay with Torsin-1A (Homo sapiens) [8]; 1.83 with Torsin-1A (Homo sapiens) [9]; 1.89 in assay [10]. The z-score in assay [2] is -0.283 (inactive); in assay [3], -0.192 (inactive); in assay [4] it was -0.532 (inactive); in assay [5], -0.441 (inactive).

For `C=CCC(OC(C)=O)[C@@H]1[C@@H](N(Cc2cccc3ccccc23)C(=O)Cc2ccc(F)cc2)c2cc(OCCCO)ccc2N1C(=O)Cc1ccc(OC)cc1` (stereo not given in full), the composite z-score is -0.0124 in [1]; 0.227 in assay [6]; -0.102 in [7]; -0.149 in the assay with Torsin-1A (Homo sapiens) [8]; -0.137 with Torsin-1A (Homo sapiens) [9]; 0.309 in assay [10]. Besides, the z-score was -0.627 (inactive) in assay [2], -0.945 (inactive) in [3], -0.579 (inactive) in assay [4] and -0.374 (inactive) in assay [5].

For the compound `C[N+](C)(C)CCCCNC(=O)[C@H]1C[C@H]2C(=O)NCC(=O)N2[C@H]1c1ccc(O)cc1`, the composite z-score worked out at 0.442 in assay [1]; 0.158 in assay [6]; 0.106 in [7]; 0.979 in the assay with Torsin-1A (Homo sapiens) [8]; 0.672 in the assay with Torsin-1A (Homo sapiens) [9]; 2.14 in assay [10]. For the same compound, the z-score in assay [2] is 0.215 (inactive); in assay [3], -0.895 (inactive); in [4], -0.398 (inactive); in [5], -0.501 (inactive).

With `C=CC[C@@]1(C(=O)NCCN2CCOCC2)N=C(c2ccc(OCCCO)cc2)O[C@@H]1c1ccccc1`, the composite z-score in [1] stood at 1.32; in [6] it was 0.803; in assay [7] it was 0.328; with Torsin-1A (Homo sapiens) [8], 1.24; with Torsin-1A (Homo sapiens) [9], 0.94; in [10], 2.1. The z-score in assay [2] was -0.914 (inactive); in assay [3], -0.299 (inactive); in [4], 0.54 (inactive); in assay [5], -0.0392 (inactive).

With `COC(=O)c1ccc(OC)c(/C=C\CC(CCc2ccccc2)OC(=O)c2ccncc2)c1` (stereo not given), the composite z-score in assay [1] was -0.272; in [6], 0.925; in assay [7], -0.404; with Torsin-1A (Homo sapiens) [8], 0.175; with Torsin-1A (Homo sapiens) [9], 0.092; in [10] it was 1.25. The z-score in assay [2] is -1.66 (inactive); in [3], 1.02 (inactive); in assay [4], 1.75 (inactive); in assay [5] it was 0.455 (inactive).

Take `CCCCC(O)C1C=CC2C(=O)N(Cc3ccccc3)C(=O)C2N1n1cnnc1` (stereo not given): the composite z-score in assay [1] is 0.0687; in assay [6], 0.416; in assay [7], -0.0477; in the assay with Torsin-1A (Homo sapiens) [8], 0.0569; with Torsin-1A (Homo sapiens) [9], -0.459; in [10], 0.22. For the same compound, the z-score is -4.01 (inactive) in assay [2], -0.372 (inactive) in [3], 0.519 (inactive) in assay [4] and -0.422 (inactive) in assay [5].

On to `Cc1ccccc1C(O)C1C=CC2C(=O)N(Cc3ccccc3)C(=O)C2N1n1cnnc1` (stereo not given), for which the composite z-score in assay [1] is 0.166; in assay [6], 0.0691; in assay [7] it was -0.0986; with Torsin-1A (Homo sapiens) [8], 0.374; in the assay with Torsin-1A (Homo sapiens) [9], 0.755; in assay [10] it was 0.59. Also, the z-score in assay [2] was -0.293 (inactive); in [3], -1.45 (inactive); in assay [4], -0.667 (inactive); in [5], 0.688 (inactive).

For `C=CCOC(=O)[C@@H]1[C@H]2C(=O)O[C@H](c3ccccc3)[C@H](c3ccccc3)N2[C@H](c2ccc(OCCOC(=O)[C@@H]3C[C@@H]4C(=O)N5CCC[C@H]5C(=O)N4[C@@H]3c3cccc(OCCO)c3)cc2)[C@@]12C(=O)Nc1ccc(I)cc12`, the composite z-score in [1] is 0.667; in assay [6], 0.161; in assay [7] it was -0.0221; in the assay with Torsin-1A (Homo sapiens) [8] it was 0.85; in the assay with Torsin-1A (Homo sapiens) [9], 0.623; in assay [10], 2.01. The z-score in assay [2] is -1.77 (inactive); in assay [3], -0.49 (inactive); in assay [4], -1.2 (inactive); in assay [5], -0.725 (inactive).

On to `Cc1ccccc1C(O)C1C=CC2C(=O)N(C)C(=O)C2N1Nc1ccc([N+](=O)[O-])cc1[N+](=O)[O-]` (stereo not given), for which the composite z-score in assay [1] was 0.483; in assay [6] it was 1.04; in [7], 0.138; with Torsin-1A (Homo sapiens) [8], -0.0091; with Torsin-1A (Homo sapiens) [9], 0.94; in [10], -0.457. The z-score was -0.157 (inactive) in assay [2], 0.262 (inactive) in assay [3], 0.443 (inactive) in assay [4] and 0.57 (inactive) in [5].

As for `CC(C)(C)N1CC=CC23O[C@@H]4C=CCCOC(=O)C4[C@H]2C(=O)N(CCCO)[C@@H]3C1=O` (stereo not given in full), the composite z-score in assay [1] is -0.213; in [6] it was -1.33; in assay [7], -0.23; with Torsin-1A (Homo sapiens) [8], -0.253; with Torsin-1A (Homo sapiens) [9], -0.663; in assay [10], 0.398. Also, the z-score in assay [2] is -2.5 (inactive); in assay [3] it was -0.93 (inactive); in assay [4], 0.451 (inactive); in assay [5], -0.178 (inactive).

On to `COCCCNC(=O)[C@@]1(Cc2ccccc2CN=[N+]=[N-])N=C(c2ccc(OCCCO)cc2)O[C@H]1c1ccccc1N=[N+]=[N-]`, for which the composite z-score in [1] turned out to be 1.08; in assay [6] it was 1.37; in assay [7], 0.786; in the assay with Torsin-1A (Homo sapiens) [8] it was 0.0556; with Torsin-1A (Homo sapiens) [9], 0.516; in assay [10], 0.341. Moreover, the z-score in assay [2] was -4.47 (inactive); in assay [3] it was -0.867 (inactive); in [4] it was -0.207 (inactive); in [5], -0.834 (inactive).

For the compound `CCCN1C(=O)[C@@H]2Cc3c([nH]c4ccccc34)[C@@H](c3cccc(O)c3)N2C1=O`, the composite z-score in assay [1] was -0.0436; in assay [6], -0.294; in assay [7], -0.024; with Torsin-1A (Homo sapiens) [8] it was 0.288; in the assay with Torsin-1A (Homo sapiens) [9], 0.193; in [10] it was 0.216. Moreover, the z-score is 0.792 (inactive) in [2], -0.23 (inactive) in assay [3], -0.374 (inactive) in [4] and -0.0707 (inactive) in assay [5].

In the case of `CCCCCCCCCCC(O)C1C=CC2C(=O)NC(=O)C2N1Nc1ccccn1` (stereo not given), the composite z-score in assay [1] is -0.41; in [6] it was 0.606; in assay [7] it was -0.0087; with Torsin-1A (Homo sapiens) [8] it was -1.17; in the assay with Torsin-1A (Homo sapiens) [9], -0.213; in [10], -0.478. The z-score in [2] was -3.4 (inactive); in assay [3] it was -1.27 (inactive); in assay [4] it was 3.3 (inactive); in assay [5], 0.383 (inactive).

Turning to `C=CCOc1ccc([C@@H]2CC=C(C(=O)OCC)[C@H](c3cccc(Br)c3)N2S(=O)(=O)c2ccc(C)cc2)cc1`, the composite z-score in [1] was 0.141; in assay [6] it was 0.414; in [7], -0.0831; with Torsin-1A (Homo sapiens) [8], 0.0699; in the assay with Torsin-1A (Homo sapiens) [9], 0.307; in [10], 0.0537. The z-score was -4.43 (inactive) in assay [2], 0.681 (inactive) in assay [3], -0.424 (inactive) in [4] and 0.165 (inactive) in assay [5].
